# From PubChem
# TWEAK-Fn14 inh = inhibitors of TWEAK-Fn14 interaction signaling | inhibition, % at 10 µM | TWEAK-stimulated Fn14 reporter cells, luciferase luminescence, 8 h | 360,000 tested, 2% active; in the data active means inhibition above about 50%
# TROY NFkB inh = TROY signaling inhibition. Q293 LMP1-TROYcd NF-kB luciferase reporter, 4 h. inhibition, % at 10 µM. 360,000 tested, 0.98% active. AID 1347056;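 active means compounds whose plate-normalised and pattern-corrected inhibition of the luciferase reporter signal at the single screening dose is 50% or more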
# LGR2 inh = inhibitors of bursicon-induced Drosophila LGR2 receptor cAMP signaling | HEK293 LGR2, CRE-luciferase, bursicon-stimulated, 4 h | inhibition, % at 9.99 µM | 380,000 tested, 0.35% active;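 active means drop in luminescence signal, shown as inhibition above about 50% in the replicate tests, limit read from the data, passing the limit was not always enough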;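 further: agonist challenge used bursicon conditioned medium at about half maximal strength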
# HSP90 inh = blocks HSP90-mediated luciferase refolding in reticulocyte lysate; 290,000 tested, 0.91% active; inhibition, % at 5.6 µM; Rabbit reticulocyte lysate, luciferase refolding luminescence, 3 h;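 active means inhibition above the screen-wide mean plus 3 SD, computed separately per campaign, cut at about 16% in these data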;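 further: inhibitors lower the luminescence because luciferase stays unfolded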
# A number is an active result; – = inactive; · = not tested or not shown; ! = not active in a repeat. Rows were chosen to be rich in hits. Some 2.2% of all compounds tested hit in one or more screens of this group.
SMILES,TWEAK-Fn14 inh,TROY NFkB inh,LGR2 inh,HSP90 inh
c1ccc2[nH]c(-c3cscn3)nc2c1,–,–,–,–
CC(C)NC(=O)N1CCCCN2[C@H](CO)[C@H](c3ccc(C#Cc4ccccc4)cc3)[C@@H]2C1,·,·,–,·
NC(=O)NC(=O)CSc1nc2sc(-c3ccccc3)cc2c(=O)n1-c1ccccc1,58,–,–,–
COc1ccc(C(NC(C)=O)c2cc(Cl)c3cccnc3c2O)cc1 (stereo not drawn),–,–,–,–
C=CC[C@@H](CC(=O)N[C@H](CO)Cc1ccccc1)C(=O)N[C@H](COC(=O)[C@@H](CC=C)Cc1ccc(F)cc1)Cc1c[nH]c2ccccc12,65.8,68.5,–,·
CC(C)NC(=O)N[C@H]1CC[C@@H](CCNC(=O)C2CCOCC2)O[C@@H]1CO,·,·,–,·
COc1cc(/C=C2\CC/C(=C\c3cc(OC)c(OC)c(OC)c3)C2=O)cc(OC)c1OC,–,–,–,–
COc1cc(CN2CC3(CCN(C(=O)c4cccnc4)CC3)c3c([nH]c4cc(OC)ccc34)[C@@H]2CO)cc(OC)c1,·,·,–,·
Cc1c(C(=O)NCC2COc3ccccc3O2)oc2ccc(S(=O)(=O)N3CC(C)CC(C)C3)cc12 (stereo not drawn),–,–,–,–
Cc1nnc(NC(=O)C2CC(=O)N(c3ccc4c(c3)OCCO4)C2)s1 (stereo not drawn),–,–,–,·
COc1cccc(NC(=O)CNC(=O)[C@@H]2Cc3ccccc3CN2C(=O)OC(C)(C)C)c1,–,–,–,–
c1ccc(Nc2ncnc3sccc23)cc1,–,–,–,–
C[C@H]1CN([C@@H](C)CO)C(=O)c2cc(NS(=O)(=O)c3cn(C)cn3)ccc2O[C@H]1CN(C)S(C)(=O)=O,·,·,–,·
O=C(C[C@H]1C[C@H]2c3cc(NC(=O)Nc4ccccc4F)ccc3O[C@H]2[C@@H](CO)O1)NC1CCCC1,·,·,–,·
c1ccc2cc(CCO[C@H]3CCCCO3)ncc2c1,66.5,–,55.3,·
CCC(=O)Nc1ccc2c(c1)C(=O)N(C)C[C@H](OC)[C@H](C)CN(CC1CC1)[C@H](C)CO2,·,·,–,·
CCOC(=O)c1cccc(N2C(=O)C3C(C2=O)C2C=CC3C23CC3)c1 (stereo not drawn),88.5,·,–,–
CC1(C)CC(N2CCC(=O)N(C3CC(C)(C)NC(C)(C)C3)C2)CC(C)(C)N1,80,·,·,–
Brc1ccc(-c2ncc(-c3ccccc3)cn2)cc1,52,–,·,–
CC(C)(C)OC(=O)N1CCC(C(=O)Nc2ccc(C(=O)NCCc3ccccc3)cc2)CC1,54,–,–,·
Cc1noc(/C=C/Nc2ccc(F)cc2F)c1[N+](=O)[O-],–,–,–,–
CO[C@@H]1CN(C)C(=O)c2ccc(NC(=O)NC(C)C)cc2OC[C@@H](C)N(Cc2ccccc2)C[C@@H]1C,·,·,–,·
O=c1cc(/C=C/c2ccccc2)oc2c1ccc1ccccc12,64,–,–,–
Oc1ccc(C[C@@H](CN2CCC[C@@H]2CN2C(=S)NC[C@@H]2Cc2ccccc2)N2C[C@H](Cc3ccccc3)N(CCc3ccccc3)C2=S)cc1,–,–,–,·
CCNC(=O)C[C@@H]1CC[C@H]2[C@@H](COC[C@H](O)CN2C(=O)c2cc(Cl)cc(Cl)c2)O1,·,·,–,·
SMILES,TWEAK-Fn14 inh,TROY NFkB inh,LGR2 inh,HSP90 inh
c1coc(CN(Cc2cccs2)Cc2nnnn2C2CCCCC2)c1,51,–,·,–
COc1ccc(N=Cc2c(O)[nH]c3ccccc23)cc1,–,–,·,–
CC1(C)CC(=O)c2cc(C(=O)NCc3ccco3)c(=O)n(-c3ccccc3)c2C1,82.6,·,·,–
Cc1cc(C)c2oc(-c3cccc(N)c3)nc2c1,–,–,·,–
CC(C)(C)OC(=O)N(CCc1ccccc1)Cc1ccc(OCc2cccc(NC(=O)C3CCCC3)c2)cc1,–,–,–,·
O=C(C1CC1)N1C[C@@H]2N[C@H](C1)C2c1ccc(-c2cccc(F)c2)cc1 (stereo partly drawn),·,·,61!,·
COc1cccc2c1C1COC3C4CC(C(=O)O)C(C(C2)N13)N4C (stereo not drawn),60.9,–,–,·
Cc1ccc(C(=O)NC(=S)Nc2ccc(-c3ccc(CO)o3)cc2)cc1,–,–,–,–
CNC(=O)C[C@@H]1CC[C@@H]2[C@@H](COc3ccc(NC(=O)Nc4cccc(C)c4)cc3C(=O)N2C)O1,·,·,–,·
Clc1ccc(OCc2nnc3n2N=C(c2ccc4c(c2)OCCO4)CS3)c(Cl)c1,53,60,·,–
OC[C@@H]1CN(Cc2ccc(F)cc2)C[C@H](n2cnc3c(Nc4ccccc4)ncnc32)O1,–,–,–,·
O=C(NNc1nc2ccccc2s1)Nc1ccccc1,–,–,·,–
Cc1nn(C)cc1/C=C/C(=O)c1ccccc1,–,–,·,–
Nc1nc(Cl)cc(N2CCC(c3cc(-c4ccc(Cl)cc4)n[nH]3)CC2)n1,94,–,–,–
CCN(CC)S(=O)(=O)c1cc(NC(=O)c2ccc3c(c2)NC(=O)C(C)S3)ccc1C (stereo not drawn),89.3,66.9,–,·
C[C@H]1CN([C@@H](C)CO)C(=O)c2cc(C#CC3CCCCC3)cnc2O[C@@H]1CN(C)C,·,·,–,·
CC(=O)c1c(C)[nH]c(C(=O)CSc2ncnc3sc(-c4ccccc4)cc23)c1C,64,–,·,–
Cc1noc(C)c1NC(=O)Nc1cccc2c1O[C@@H](CN(C)CC1CC1)[C@H](C)CN([C@H](C)CO)C2=O,·,·,–,·
Cc1ccc(NC(=O)COC(=O)c2c(-c3ccccc3)noc2C)cc1,–,–,–,·
O=C(NCCc1ccc(F)cc1)NC12CC3CC(CC(C3)C1)C2,–,–,–,–
CCC(=O)Oc1oc(-c2ccccc2)nc1C=Nc1ccccc1OC,–,–,·,–
Oc1cc(-c2ccncc2)cc2cccnc12,60,–,–,·
CC(Nc1ncnc2sccc12)c1ccccc1 (stereo not drawn),54,–,–,–
Cc1cc(C2=NNC(=NC3CC3)SC2)c(C)n1Cc1ccco1,61,–,·,–
O=[N+]([O-])c1ccc(NC(=S)NCc2ccc(F)cc2)cc1,–,56,–,–
SMILES,TWEAK-Fn14 inh,TROY NFkB inh,LGR2 inh,HSP90 inh
C=CCSc1nsc(NC(=O)Nc2ccc(F)cc2)n1,52,–,–,–
c1cncc(-c2nc(-c3ccc4c(c3)OCCO4)cs2)c1,52,–,–,–
Cc1c([N+](=O)[O-])c2ccc(O)cc2n1-c1ccccc1,56,–,–,–
COc1cc(OC)c2c(-c3cccc(-c4ccc(CO)cc4)c3)cc(=O)oc2c1,75,–,·,·
COc1ccc2c3c([nH]c2c1)[C@H](CO)N(Cc1ccccn1)CC31CN(C(C)=O)C1,·,·,–,·
C=CCn1c(SCC(=O)N2CCCCCC2)nc2ccccc2c1=O,73,–,–,–
COc1ccc2c(C)nc(Nc3nc(C)c(C)c(=O)[nH]3)nc2c1,53,–,·,–
CCCNC(=O)c1ccccc1C(=O)NCCC,89,–,–,–
